Test in all cases: NCI-60 one-dose screen, 48 h (100 = growth as untreated, 0 = no growth, -100 = all killed)
For test [1], the system named is SR leukemia. As to conditions: 10 µM unless noted.
The subject of test [2] is RPMI-8226 leukemia. As to conditions: 10 µM unless noted.
Test [3] deals with OVCAR-8 ovarian. As to conditions: 10 µM unless noted.
Test [4] has as its system OVCAR-5 ovarian. As to conditions: 10 µM unless noted.
Test [5] has as its system SK-OV-3 ovarian. As to conditions: 10 µM unless noted.
Test [6] has as its system IGROV1 ovarian. As to conditions: 10 µM unless noted.
Test [7] relates to HS 578T breast. As to conditions: 10 µM unless noted.
The test system of test [8] is NCI/ADR-RES ovarian. As to conditions: 10 µM unless noted.
The subject of test [9] is T-47D breast. As to conditions: 10 µM unless noted.
The test system of test [10] is BT-549 breast. As to conditions: 10 µM unless noted.
Test [11] has as its system MDA-MB-435 melanoma. As to conditions: 10 µM unless noted.
The test system of test [12] is SW-620 colon. As to conditions: 10 µM unless noted.
In test [13] the test system is MCF7 breast. As to conditions: 10 µM unless noted.
Test [14] relates to HCT-116 colon. As to conditions: 10 µM unless noted.
The test system of test [15] is HCC-2998 colon. As to conditions: 10 µM unless noted.
The test system of test [16] is KM12 colon. As to conditions: 10 µM unless noted.
Test [17] relates to OVCAR-4 ovarian. As to conditions: 10 µM.
For test [18], the system named is OVCAR-3 ovarian. As to conditions: 10 µM unless noted.

About 83,000 compounds went through this panel and 20% of them were active in at least one assay; those are over-represented in the sample as a whole.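 Plates (96-well) were seeded with cells, treated with compound at one concentration, and incubated for 48 hours before percent growth was determined.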 Values without a mark were called inactive. Calls of active or inactive are those of the source. The calls were made as follows: active = growth percent below 10; inactive = the rest.

With `COC(=O)c1cc(O)c2c(c1C(=O)OC)C[C@H]1[C@@H]3CC=C4C[C@@H](O)CC[C@]4(C)[C@H]3CC[C@]21C`, the growth in [1] was 31.5%; in test [2] it was 16.6%; in test [3] it was 63.9%; in test [4], 61.4%; in test [5] it was 83.7%; in [6] it was 72.8%. The growth in [7] was 31.5%; in [8], 44.2%; in test [9], 36%; in [10], 32.3%; in test [11], 37.6%; in test [12], 44.9%. In addition, the growth in test [13] is 37.2%; in test [14], 22%; in test [15], 41.6%; in [16], 36.3%.

As to `O=C(Nc1ccc(Cl)c(C(F)(F)F)c1)Nc1ccc(-c2cccnc2)cc1N1CCC(CO)CC1`, the growth is 2.35% (active) in [1]; 12.1% in test [2]; 26.8% in [3]; 43.8% in test [17]; 32.6% in test [5]; 61.4% in [6]. Further, the growth in [18] is 38%; in test [7], 34.4%; in test [8] it was 26.2%; in [9] it was 5.62% (active); in [11] it was 15.5%; in test [12], 35.5%. In addition, the growth in test [13] is 16.2%; in test [14] it was 11.8%; in test [15], 13.9%; in test [16] it was 25.7%.

Take `CC(=O)O.CC(=O)O.O.[Fe]`: the growth in [1] is 124%; in [2] it was 135%; in test [3], 99.1%; in [4] it was 105%; in test [5] it was 94.1%; in test [6], 106%. For the same compound, the growth in [18] was 108%; in test [8] it was 102%; in test [9], 97.7%; in test [11], 128%; in test [12], 98.3%; in test [13], 111%. Also, the growth in [14] was 108%; in test [15], 115%; in test [16], 104%.

Consider `CC(C)[N+](C)(C)CC(O)COc1cccc2ccccc12` (stereo not drawn), for which the growth in test [1] is 107%; in [2], 94.1%; in test [3] it was 98.4%; in test [17], 116%; in [5], 110%; in test [18] it was 96.8%. For the same compound, the growth in test [7] was 128%; in test [8], 108%; in test [9] it was 102%; in [10] it was 112%; in [11], 118%; in test [12], 99.7%. The growth in test [14] is 113%; in test [15] it was 101%; in test [16], 96.1%.

For the compound `O=C(Nc1cccc2cccnc12)c1cc(C(=O)c2ccc(Cl)cc2)n2ccc(-c3ccncc3)cc12`, the growth in [1] is 125%; in test [2] it was 103%; in [3] it was 97.8%; in test [4], 98.9%; in test [5], 92.1%; in [18], 111%. Moreover, the growth in test [7] was 89.6%; in test [8], 105%; in [9], 95.7%; in test [11], 97.6%; in test [12] it was 90.6%; in test [13], 98.3%. In addition, the growth was 113% in test [15] and 108% in test [16].

In the case of `N=C(N)c1ccc(-c2ccc(-c3ccc(-c4cccs4)s3)s2)cc1F`, the growth in [1] was 18.6%; in test [2] it was 49.4%; in test [3], 102%; in [17], 90.5%; in test [6], 93.5%; in test [18], 91.4%. The growth in [7] was 101%; in test [8] it was 102%; in test [9], 87.7%; in test [11], 94.1%; in test [12], 91.5%; in [13] it was 64.9%. Further, the growth in test [14] was 83.6%; in test [15], 69%; in test [16], 100%.

Turning to `O=C1Nc2ccccc2/C1=C/C(=O)c1ccc(N2CCCC2)cc1`, the growth in test [1] is 15.2%; in test [2], 15.8%; in test [3], -12.7% (active); in [4], 75.6%; in test [5], 70.9%; in test [18], -17.6% (active). Further, the growth in test [7] was 12.3%; in test [8], -23.8% (active); in test [9], 40.5%; in test [10], 107%; in test [11] it was -51.9% (active); in test [12] it was 5.46% (active). Besides, the growth in test [13] is 17.8%; in test [14] it was 103%; in [15] it was 77.9%; in [16] it was 15.1%.

Turning to `O=C(Nc1cccc2ccccc12)c1cc2ccccc2cc1O`, the growth in test [1] was 16%; in test [2], 15.1%; in [3], 12.2%; in test [4], 105%; in [5], 0.954% (active); in [6], 7.48% (active). Further, the growth was 32.2% in [7]; 4.52% (active) in [8]; 14.4% in test [9]; 11.6% in test [10]; 0.191% (active) in [11]; 16.6% in test [12]. Moreover, the growth in [13] is 8.7% (active); in test [14], 7.65% (active); in [15] it was 27.7%; in test [16] it was 10.2%.
